Data on seven molecules can be found in PubChem BioAssay (NCI).

Assay in all cases: NCI-60 one-dose screen, 48 h (100 = growth as untreated, 0 = no growth, -100 = all killed)
The test system of one assay is NCI-H226 lung. The note with it: 10 µM.
Another assay has as its system NCI-H322M lung. The note with it: 10 µM.
Another assay deals with HOP-62 NSCLC. The note with it: 10 µM.
A further assay relates to NCI-H460 lung. The note with it: 10 µM.
In another assay the test system is NCI-H522 lung. The note with it: 10 µM.
The subject of another assay is COLO 205 colon. The note with it: 10 µM.
For another assay, the system named is DU-145 prostate. The note with it: 10 µM.
The next assay relates to SF-268 CNS. The note with it: 10 µM.
A further assay concerns SF-295 CNS. The note with it: 10 µM.
Another assay relates to SF-539 CNS. The note with it: 10 µM.
For another assay, the system named is UACC-257 melanoma. The note with it: 10 µM.
A further assay deals with M14 melanoma. The note with it: 10 µM.
The test system of a further assay is HCT-15 colon. The note with it: 10 µM.
A further assay has as its system HT29 colon. The note with it: 10 µM.
A further assay concerns SNB-19 CNS. The note with it: 10 µM.
For a further assay, the system named is U251 CNS. The note with it: 10 µM.
A further assay concerns SK-MEL-5 melanoma. The note with it: 10 µM.
Another assay deals with UACC-62 melanoma. The note with it: 10 µM.
A further assay deals with SK-MEL-2 melanoma. The note with it: 10 µM.
The next assay concerns HL-60(TB) leukemia. The note with it: 10 µM unless noted.

The panel holds about 83,000 compounds, 20% with a hit somewhere; the sample as a whole holds those more often.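 Cells were grown in 96-well plates and exposed to the test compound at a single concentration for 48 hours; results are reported as percent growth, with values below 10 considered active.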 A number with no mark means an inactive call. The source made the active and inactive calls.

Consider `COC(=O)C[C@](O)(CCC(C)C)C(=O)O[C@@H]1C(OC)=C[C@]23CCCN2CCc2cc4c(cc2[C@H]13)OCO4`, for which the growth in the assay on NCI-H226 lung was -55.1% (active); in the assay on NCI-H322M lung it was -25.1% (active); with HOP-62 NSCLC it was -50.4% (active); with NCI-H460 lung, -20.6% (active); in the assay on NCI-H522 lung it was -80.7% (active); in the assay on COLO 205 colon it was -84.7% (active). Moreover, the growth with DU-145 prostate was -26.7% (active); with SF-268 CNS, -21.3% (active); with SF-295 CNS, -35.5% (active); in the assay on SF-539 CNS, -77.1% (active); in the assay on UACC-257 melanoma it was -66.7% (active); with M14 melanoma it was -89% (active). In addition, the growth with HCT-15 colon was -32.9% (active); in the assay on HT29 colon, -62.1% (active); in the assay with SNB-19 CNS, -16.9% (active); with U251 CNS, -27.3% (active); with SK-MEL-5 melanoma it was -95.4% (active); with UACC-62 melanoma, -92.5% (active). Further, the results for the growth with SK-MEL-2 melanoma and in the assay on HL-60(TB) leukemia were -85.9% (active) and -31% (active), respectively.

Take `CCC[Se]C(=O)c1ccc(C(=O)[Se]CCC)s1`: the growth in the assay with NCI-H226 lung was -50.9% (active); in the assay with NCI-H322M lung, -33.4% (active); in the assay with HOP-62 NSCLC it was -77.7% (active); with NCI-H460 lung, -11.9% (active); in the assay with NCI-H522 lung it was 17.9%; with COLO 205 colon, -85.7% (active). Besides, the growth in the assay with DU-145 prostate was 9.92% (active); in the assay with SF-268 CNS it was 3.6% (active); in the assay with SF-295 CNS it was -85.7% (active); in the assay on SF-539 CNS it was -84.7% (active); in the assay with UACC-257 melanoma it was -53.7% (active); with M14 melanoma, -63.4% (active). For the same molecule, the growth in the assay on HCT-15 colon is -71% (active); in the assay with HT29 colon, -58.5% (active); with SNB-19 CNS, -86.5% (active); in the assay on U251 CNS, -60.4% (active); in the assay on SK-MEL-5 melanoma, -76.3% (active); in the assay with UACC-62 melanoma, -64.9% (active). Besides, the growth in the assay with SK-MEL-2 melanoma was -24.1% (active); in the assay with HL-60(TB) leukemia, -26.7% (active).

With `CC12OOC(C)(OO1)C2CCC(=O)NCCCNc1ccnc2cc(Cl)ccc12` (centres undefined), the growth with NCI-H226 lung was 94%; with NCI-H322M lung, 97.1%; in the assay with HOP-62 NSCLC, 95.1%; in the assay with NCI-H460 lung, 88.6%; in the assay on NCI-H522 lung, -77.8% (active); with COLO 205 colon, -62.6% (active). The growth in the assay with DU-145 prostate is -74.4% (active); in the assay on SF-268 CNS, 101%; in the assay on SF-295 CNS, 102%; with SF-539 CNS, 52.9%; in the assay on UACC-257 melanoma it was 96.2%; with M14 melanoma, 86%. The growth was -45.1% (active) with HCT-15 colon; 35% in the assay with HT29 colon; 94.1% with SNB-19 CNS; 101% with U251 CNS; 86.4% in the assay on SK-MEL-5 melanoma; 87.2% in the assay on UACC-62 melanoma. Further, the growth with SK-MEL-2 melanoma was 100%; with HL-60(TB) leukemia it was 96.6%.

For `Cc1c2oc3c(C)ccc(C(=O)N[C@@H]4C(=O)N[C@H](C(C)C)C(=O)N5CCC[C@H]5C(=O)N(C)CC(=O)N(C)[C@@H](C(C)C)C(=O)OC4C)c3nc-2c(C(=O)N[C@@H]2C(=O)N[C@H](C(C)C)C(=O)N3CC(=O)C[C@H]3C(=O)N(C)CC(=O)N(C)[C@@H](C(C)C)C(=O)OC2C)c(N)c1=O` (some centres undefined), the growth with NCI-H226 lung was -4.29% (active); in the assay on NCI-H322M lung it was 4.93% (active); in the assay with HOP-62 NSCLC it was -21% (active); with NCI-H460 lung it was 5.56% (active); with NCI-H522 lung it was -38.6% (active); in the assay with COLO 205 colon, -71% (active). Besides, the growth was 12.8% with DU-145 prostate; -9.63% (active) with SF-268 CNS; 1.34% (active) in the assay with SF-295 CNS; -28.4% (active) in the assay with SF-539 CNS; -28% (active) with UACC-257 melanoma; -8.68% (active) with M14 melanoma. Also, the growth in the assay on HCT-15 colon is 3.67% (active); with HT29 colon, 1.14% (active); in the assay with SNB-19 CNS, 4.37% (active); in the assay with U251 CNS it was 1.58% (active); with SK-MEL-5 melanoma it was -48.6% (active); in the assay with UACC-62 melanoma it was -57.5% (active). In the assay on SK-MEL-2 melanoma, the growth is -68.5% (active).

For the molecule `COc1cc2cc(C(=O)N3C[C@@H](CCl)c4c3cc(OC(=O)N3CCN(C)[C@@H]5CSSC[C@@H]53)c3ccccc43)[nH]c2c(OC)c1OC`, the growth in the assay on NCI-H226 lung is -26.1% (active); with NCI-H322M lung, -7.87% (active); with HOP-62 NSCLC, -32.3% (active); in the assay on NCI-H460 lung, -13.4% (active); in the assay on NCI-H522 lung, -55.8% (active); in the assay on COLO 205 colon it was -55.6% (active). The growth in the assay with DU-145 prostate was -4.86% (active); with SF-268 CNS, -17.8% (active); in the assay on SF-295 CNS, -8.99% (active); in the assay with SF-539 CNS, -72.4% (active); in the assay on UACC-257 melanoma it was -15.4% (active); with M14 melanoma, -79% (active). Also, the growth in the assay with HCT-15 colon is 1.23% (active); in the assay with HT29 colon, -6.59% (active); with SNB-19 CNS, -9.25% (active); with U251 CNS, 7.22% (active); with SK-MEL-5 melanoma, -32.2% (active); with UACC-62 melanoma it was -91.4% (active). For the same molecule, the results for the growth with SK-MEL-2 melanoma and with HL-60(TB) leukemia were -89% (active) and 1.55% (active), respectively.

With `C[C@H]1[C@H](OC(=O)CCC(=O)N(CCCc2cn(-c3ccc(C#N)cc3)nn2)CCNc2ccnc3cc(Cl)ccc23)O[C@@H]2OC3(C)CC[C@H]4[C@H](C)CC[C@@H]1[C@@]24OO3`, the growth was 60.3% in the assay on NCI-H226 lung; 82.9% in the assay with NCI-H322M lung; 66.4% with HOP-62 NSCLC; 58.2% in the assay on NCI-H460 lung; 7.88% (active) with NCI-H522 lung; 14.5% in the assay with COLO 205 colon. The growth is 69.3% in the assay on DU-145 prostate; 54.9% in the assay on SF-268 CNS; 53.8% in the assay on SF-295 CNS; 44.5% in the assay with SF-539 CNS; 58.3% with UACC-257 melanoma; 48.1% in the assay with M14 melanoma. The growth is 12.1% with HCT-15 colon; 18.6% in the assay on HT29 colon; 69.8% with SNB-19 CNS; 51.9% in the assay with U251 CNS; 22.9% in the assay with SK-MEL-5 melanoma; 43.3% with UACC-62 melanoma. The growth was 31.4% with SK-MEL-2 melanoma and -29.9% (active) with HL-60(TB) leukemia.

For `CCOC(=O)C1=C(Nc2ccccc2)C(=O)OC12C(=O)Nc1ccccc12` (centres undefined), the growth was 115% in the assay on NCI-H226 lung; 103% in the assay with NCI-H322M lung; 97.6% in the assay on HOP-62 NSCLC; 108% in the assay on NCI-H460 lung; 96.5% in the assay with NCI-H522 lung; 119% in the assay with COLO 205 colon. Moreover, the growth in the assay with DU-145 prostate was 114%; in the assay with SF-268 CNS, 95.7%; in the assay on SF-295 CNS, 107%; in the assay on SF-539 CNS, 97.6%; in the assay on UACC-257 melanoma, 101%; in the assay on M14 melanoma, 105%. The growth in the assay with HCT-15 colon is 105%; in the assay on HT29 colon, 111%; in the assay with SNB-19 CNS, 96.4%; in the assay on U251 CNS, 109%; with SK-MEL-5 melanoma it was 107%; with UACC-62 melanoma, 93.5%. Also, the growth was 99.9% in the assay with SK-MEL-2 melanoma and 102% in the assay on HL-60(TB) leukemia.
